# Compound activity deposited in PubChem BioAssay by several laboratories.
# In the library only some 27% were active in any assay of this set; here they are far more common.
# CYP2C9 inhib: human CYP2C9 inhibition | P11712 | CYP2C9 Supersomes, luciferin-H conversion, luminescence | inhibition, % at 5 µM | hit rate 20% among 96,000 | AID 777;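 active = blocking of liver enzyme CYP2C9 beyond about 50% at 5 µM, limit read from the data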
# Target sequence (P11712 whole entry, looked up): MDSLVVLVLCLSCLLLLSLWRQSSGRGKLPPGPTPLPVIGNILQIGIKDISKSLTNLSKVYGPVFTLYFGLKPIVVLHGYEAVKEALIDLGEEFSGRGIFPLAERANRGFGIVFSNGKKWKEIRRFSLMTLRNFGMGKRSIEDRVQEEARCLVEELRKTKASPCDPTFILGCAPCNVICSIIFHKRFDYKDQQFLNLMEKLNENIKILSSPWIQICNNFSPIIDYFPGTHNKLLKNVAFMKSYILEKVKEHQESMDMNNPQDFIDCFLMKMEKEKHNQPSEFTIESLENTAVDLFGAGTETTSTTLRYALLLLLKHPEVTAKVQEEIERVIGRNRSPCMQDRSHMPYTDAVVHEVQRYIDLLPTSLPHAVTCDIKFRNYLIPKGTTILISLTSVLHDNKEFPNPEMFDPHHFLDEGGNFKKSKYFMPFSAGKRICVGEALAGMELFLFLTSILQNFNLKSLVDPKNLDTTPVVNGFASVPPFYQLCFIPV
# CYP2C19 inh: blocks human cytochrome P450 2C19. hit rate 21% among 96,000. CYP2C19 Supersomes, luciferin-H EGE luminescence, 30 min. inhibition, % at 5 µM. P33261;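 active = CYP2C19 inhibition above a set limit at 5 µM in the primary screen, cut at about 50% in these data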;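 note: plate controls were negative control wells for no effect and 2.5 mM tranylcypromine positive control for full effect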
# CYP2C19 act: activators of human cytochrome P450 2C19. P33261. recombinant CYP2C19, luciferin-H EGE luminescence; hits give high values; 0 = fully inhibited enzyme, 1 = untreated enzyme. activation factor at 5 µM. 96,000 tested, under 10 active. AID 1025;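 active = activation factor of at least 2 at 5 µM in the primary screen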;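 note: 0 = wells with 2.5 mM tranylcypromine and 1 = vehicle-only wells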
# CYP2C9 activ: increases human cytochrome P450 2C9 activity; AID 1024; activation factor at 5 µM; hit rate 1.4% among 96,000; recombinant CYP2C9, luciferin-H conversion, luminescence; hits give high values; factor 1 = untreated enzyme, 0 = blocked;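 active = activation factor of 2 or more for CYP2C9 at a 5 µM dose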;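 note: 0 = sulfaphenazole-blocked wells and 1 = vehicle-only wells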
# sEH act: soluble epoxide hydrolase (human) activation | P34913 | purified human sEH enzymatic activity, activator screen | activation, % at 2 µM | hit rate 0.04% among 91,000 | AID 717; in the data active = activation above about 37%
# sEH inh: inhibitors of human soluble epoxide hydrolase | recombinant human sEH enzymatic activity assay | inhibition, % at 2 µM | hit rate 0.34% among 91,000 | AID 707; in the data active = inhibition above about 80%
# Starred values were filed as active, the others as inactive; x = not tested or not shown.
SMILES,CYP2C9 inhib,CYP2C19 inh,CYP2C19 act,CYP2C9 activ,sEH act,sEH inh
O=C(c1sc2ccccc2c1Cl)N1CCC2(CC1)OCCO2,-79,82*,0.2,1.8,-10,8
C=Cn1ccnc1P(=S)(c1nccn1C=C)C1CCCCC1,15,70*,0.3,0.9,1,0
O=C(c1cc(-c2cccnc2)nc2ccc(Cl)cc12)N1CCC2(CC1)OCCO2,17,9,0.9,0.8,-4,7
Cc1c(N=Cc2c(O)n(CCc3ccc(F)cc3)c(=O)[nH]c2=O)c(=O)n(-c2ccccc2)n1C,18,5,0.9,0.8,-10,10
Fc1ccc2c(c1)nnn2C1CCN(Cc2ccccc2)CC1,26,33,0.7,0.7,1,-3
O=c1[nH]c(=S)n(CCC2=CCCCC2)c(O)c1C=NCc1cccnc1,4,12,0.9,1,-14,16
Nc1ccc(C2(c3ccc(N)cc3)CN3CCC2CC3)cc1,-5,-14,1.1,1.1,11,-12
CCc1ccc(N2C(=O)NC(=O)C(Cc3ccc(OC)cc3OC)C2=O)cc1 (stereo not given),13,10,0.9,0.9,-27,27
O=c1[nH]c(=O)n(CCc2ccccc2)c(O)c1C=NCc1ccc2c(c1)OCO2,25,-26,1.3,0.8,8,-11
COc1ccccc1N1CCN(Cc2c(F)cccc2Cl)CC1,68*,97*,0,0.3,-14,15
Cc1ccc2nc(-c3ccncc3)cc(C(=O)N3CCC4(CC3)OCCO4)c2c1,51*,17,0.8,0.5,2,1
COc1cccc(OCC(=O)N2CCN(C)CC2)c1,-15,54*,0.5,1.2,x,x
Cc1ccc(-n2nc(C)cc2NC(=O)COc2cc(C)cc3oc(=O)c4c(c23)CCC4)cc1,80*,25,0.8,0.2,-2,4
CCS(=O)(=O)N1CCCC(C(=O)N2CCC3(CC2)OCCO3)C1 (stereo not given),15,58*,0.4,0.9,4,-2
O=c1[nH]c(=S)n(Cc2ccco2)c(O)c1C=NCc1cccs1,59*,23,0.8,0.4,14,-19
O=C(CCc1nc(-c2ccccc2F)no1)N1CCC2(CC1)OCCO2,24,23,0.8,0.8,-2,5
O=C(Cc1ccccc1)OC(COCc1ccccc1)CN1CCOCC1 (stereo not given),44,73*,0.3,0.6,5,-4
CCn1c(O)c(C(c2ccccn2)c2c(O)n(CC)c(=S)[nH]c2=O)c(=O)[nH]c1=S,9,-3,1,0.9,8,-11
COc1ccc2c(c1)CC1(CN2C)C(=O)NC(=O)N(c2ccc(F)cc2)C1=O (stereo not given),71*,19,0.8,0.3,8,-6
CCn1c(O)c(C=NCc2cccs2)c(=O)[nH]c1=O,-7,-4,1,1.1,24,-26
O=C1C(=O)c2ccccc2-c2ccccc21,93*,98*,0,0.1,11,-8
CCN(CC)CCCN=C(C)c1c(O)n(-c2ccc(C)cc2)c(=O)[nH]c1=O,-12,-9,1.1,1.1,13,-11
Cc1sc2nc(COC(=O)Cc3ccccc3)[nH]c(=O)c2c1C,60*,40,0.6,0.4,-20,18
O=c1c2ccccc2nc(-c2ccccc2)n1-n1cccc1,57*,53*,0.5,0.4,3,-3
CC(C(=O)N1CCC2(CC1)OCCO2)C1Sc2ccccc2NC1=O (stereo not given),13,95*,0,0.9,6,-9
SMILES,CYP2C9 inhib,CYP2C19 inh,CYP2C19 act,CYP2C9 activ,sEH act,sEH inh
CCOC(=O)C(O)(c1ccc(NC(=O)NC2CCCCC2)cc1)C(F)(F)F (stereo not given),59*,80*,0.2,0.4,-95,95*
COc1ccc(N2C(=O)NC(=O)C(CCc3ccncc3)(CCc3ccncc3)C2=O)cc1,x,x,x,x,-12,11
CCC1(c2ccccc2)C(=O)N(COC)C(=O)N(COC)C1=O,12,79*,0.2,0.9,-4,2
CC(C)n1cc(C(=O)N(CC(=O)NC(C)(C)C)Cc2ccccc2)cn1,x,x,x,x,-2,7
CC(=NCc1cccnc1)c1c(O)n(-c2ccc(C)cc2)c(=O)[nH]c1=O,13,22,0.8,0.9,11,-12
CC(C)NC(=O)Cn1cc(C(=O)c2ccccc2F)c2ccccc21,25,50*,0.5,0.7,-2,4
